From PubChem BioAssay (Tox21)
Several values for one entry are separate records, joined by “and”; a condition that tells them apart may be missing. Equal entries are not always repeated. More than one record can exist for a structure, and the calls need not agree. Activity calls are given as the source filed them. Unless noted, the call rests on the fitted dose curve; in most records, active means well fitted curve in the direction sought with a large enough effect in the repeat runs; inconclusive means weak or mixed curves; inactive means no such curve, though single readings can be large; an effect the other way counts as inactive or inconclusive.

Columns and labels:
[1] = qHTS assay to identify small molecule antagonists of the glucocorticoid receptor (GR) signaling pathway - cell viability counter screen (AID 720693); further: nearly all actives have a fitted effect of over 55% in size; further: potency means the concentration at half of the fitted maximal effect
[2] = qHTS assay for identifying genotoxic compounds that show differential cytotoxicity against isogenic chicken DT40 cell lines with known DNA damage response pathways - wild type cell line (AID 743012); further: nearly all actives have a fitted effect of over 60% in size; further: potency means the concentration at half of the fitted maximal effect
Method in brief: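 Cytotoxicity in repair-proficient parental chicken DT40 cells serves as the comparator for Rad54/Ku70- and Rev3-deficient lines. Cells were exposed to compounds for 40 h at 37 C/5% CO2, and ATP-based luminescence (CellTiter-Glo) measured viability.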

[3] = qHTS assay for identifying genotoxic compounds that show differential cytotoxicity against isogenic chicken DT40 cell lines with known DNA damage response pathways - Rev3 mutant cell line (AID 743014); further: nearly all actives have a fitted effect of over 55% in size; further: potency means the concentration at half of the fitted maximal effect
[4] = qHTS assay to identify small molecule antagonists of the androgen receptor (AR) signaling pathway - cell viability counter screen (AID 743033; further: nearly all actives have a fitted effect of over 45% in size; further: potency means the concentration at half of the fitted maximal effect)
[5] = biological target: Estrogen receptor (Homo sapiens) (UniProt P03372); experiment: qHTS assay to identify small molecule antagonists of the estrogen receptor alpha (ER-alpha) signaling pathway (AID 743069; active means well fitted curve in the direction sought with a large enough effect in the signal ratio in the repeat runs, not every such curve was filed as active; inconclusive means weak or mixed curves, or effect the other way; inactive means no such curve, though single readings can be large or run the other way; the % refers to the signal ratio; further: potency means the concentration at half of the fitted maximal effect)
Sequence of Estrogen receptor (Homo sapiens) (P03372 whole entry, looked up): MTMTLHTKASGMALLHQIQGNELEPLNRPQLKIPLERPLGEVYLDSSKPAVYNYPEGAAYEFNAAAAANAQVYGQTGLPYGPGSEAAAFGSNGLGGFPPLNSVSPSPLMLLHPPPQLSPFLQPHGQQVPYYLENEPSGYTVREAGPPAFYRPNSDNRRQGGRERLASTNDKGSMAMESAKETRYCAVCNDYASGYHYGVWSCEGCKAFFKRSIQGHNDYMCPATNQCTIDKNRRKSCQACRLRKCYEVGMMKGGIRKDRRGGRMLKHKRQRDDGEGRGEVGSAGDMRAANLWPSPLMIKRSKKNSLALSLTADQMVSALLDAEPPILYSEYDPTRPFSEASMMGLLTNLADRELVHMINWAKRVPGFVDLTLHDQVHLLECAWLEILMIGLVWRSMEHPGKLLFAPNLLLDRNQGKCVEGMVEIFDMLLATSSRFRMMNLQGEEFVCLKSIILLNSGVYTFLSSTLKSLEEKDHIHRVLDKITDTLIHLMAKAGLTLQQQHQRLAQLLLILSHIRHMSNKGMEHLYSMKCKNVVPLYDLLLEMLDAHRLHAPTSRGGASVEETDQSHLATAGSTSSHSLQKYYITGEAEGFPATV
Method in brief: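 A 17beta-estradiol challenge was applied right after compound transfer to ER-alpha-UAS-bla HEK293 cells previously kept in charcoal-stripped serum. Plates stood 18 hr at 37C and 5% CO2; fluorescence was read following 2 hr FRET substrate loading at room temperature.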

[6] = qHTS assay to identify small molecule antagonists of the estrogen receptor alpha (ER-alpha) signaling pathway - cell viability counter screen (AID 743074; calls by dose curve;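 further: HEK293 cells carrying ER-alpha-UAS-bla reporter stimulated with 17beta-estradiol; nearly all actives have a fitted effect of over 45% in size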; further: potency means the concentration at half of the fitted maximal effect)
[7] = biological target: Estrogen receptor (Homo sapiens) (UniProt P03372); experiment: qHTS assay to identify small molecule agonists of the estrogen receptor alpha (ER-alpha) signaling pathway (AID 743075; calls by dose curve;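 further: HEK293 GripTite cells with ER-alpha and UAS-driven beta-lactamase reporter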; further: potency means the concentration at half of the fitted maximal effect; on activation: on the % scale 0 is the no-effect control and ±100 the full control effect); settings: HEK293 ER-alpha-UAS-bla, beta-lactamase FRET ratio, 18 h; activation: at 70.1 µM (top of the series)
[8] = qHTS assay to identify small molecule antagonists of the estrogen receptor alpha (ER-alpha) signaling pathway using the BG1 cell line (AID 743080; calls by dose curve;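 further: BG1 cells stimulated with 17beta-estradiol alongside compound; on the % scale 0 is the no-effect control and ±100 the full control effect; nearly all actives have a fitted effect of over 25% in size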)
Method in brief: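 BG1Luc4E2, endogenous ER-alpha, 4xERE-luc; 5 d charcoal-stripped FBS, phenol red free; 24 h plating; cpd + 17beta-estradiol 21.5 h, 37 C/5% CO2; CellTiter-Fluor viability 30 min, then ONE-Glo luciferase 30 min RT.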

[9] = qHTS assay to identify small molecule antagonists of the estrogen receptor alpha (ER-alpha) signaling pathway using the BG1 cell line - cell viability counter screen (AID 743081);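 further: compound given together with 17beta-estradiol as the ER stimulus; nearly all actives have a fitted effect of over 45% in size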; further: potency means the concentration at half of the fitted maximal effect
Aromatase (Homo sapiens) = Aromatase (Homo sapiens) (UniProt P11511); experiment: qHTS assay to identify aromatase inhibitors (AID 743083); further: nearly all actives have a fitted effect of over 55% in size; further: potency means the concentration at half of the fitted maximal effect
Sequence of Aromatase (Homo sapiens) (P11511 whole entry, looked up): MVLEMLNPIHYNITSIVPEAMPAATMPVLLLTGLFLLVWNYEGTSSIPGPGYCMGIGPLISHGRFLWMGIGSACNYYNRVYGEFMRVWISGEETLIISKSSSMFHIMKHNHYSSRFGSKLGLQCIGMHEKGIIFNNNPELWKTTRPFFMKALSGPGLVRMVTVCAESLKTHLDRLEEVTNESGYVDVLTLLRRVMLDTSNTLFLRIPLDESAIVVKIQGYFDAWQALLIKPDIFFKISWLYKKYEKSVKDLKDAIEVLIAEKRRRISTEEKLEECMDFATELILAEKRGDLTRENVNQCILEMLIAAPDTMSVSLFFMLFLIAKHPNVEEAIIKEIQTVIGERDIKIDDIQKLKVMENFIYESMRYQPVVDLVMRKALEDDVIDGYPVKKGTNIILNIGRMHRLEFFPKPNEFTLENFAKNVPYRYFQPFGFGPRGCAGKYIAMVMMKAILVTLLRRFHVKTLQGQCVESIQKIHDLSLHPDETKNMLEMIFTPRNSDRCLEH

[10] = qHTS assay to identify aromatase inhibitors - cell viability counter screen (AID 743084);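 further: cells stimulated with testosterone during compound exposure; nearly all actives have a fitted effect of over 55% in size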; further: potency means the concentration at half of the fitted maximal effect
[11] = qHTS assay for identifying genotoxic compounds that show differential cytotoxicity against isogenic chicken DT40 cell lines with known DNA damage response pathways - Rad54/Ku70 mutant cell line (AID 743015); further: nearly all actives have a fitted effect of over 60% in size; further: potency means the concentration at half of the fitted maximal effect
[12] = qHTS assay to identify small molecule antagonists of the androgen receptor (AR) signaling pathway using the MDA cell line - cell viability counter screen (AID 743041; further: nearly all actives have a fitted effect of over 45% in size; further: potency means the concentration at half of the fitted maximal effect)
Method in brief: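 In this qHTS counter assay, fluorescence intensity after CellTiter-Fluor addition indicated viability of MDA-kb2 AR-luc cells given compounds and R1881 for 16 h at 37C.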

[13] = qHTS assay to identify small molecule antagonists of the thyroid receptor (TR) signaling pathway - cell viability counter screen (AID 743064); further: nearly all actives have a fitted effect of over 50% in size; further: potency means the concentration at half of the fitted maximal effect
Method in brief: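 In rat pituitary GH3.TRE-Luc reporter cells co-exposed to compound and 1 nM T3 for 23.5 h, cytotoxicity was assessed with CellTiter-Fluor in the same wells, read by fluorescence.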

[14] = qHTS assay to identify small molecule antagonists of the thyroid receptor (TR) signaling pathway (AID 743065); further: nearly all actives have a fitted effect of over 55% in size; further: potency means the concentration at half of the fitted maximal effect
Method in brief: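 GH3.TRE-Luc rat pituitary cells carrying two TR response elements driving luciferase were plated for 4 h, given compound plus 1 nM T3 (final), and incubated 23.5 h at 37 C. ONE-Glo luminescence measured reporter inhibition; CellTiter-Fluor fluorescence tracked cytotoxicity.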

[15] = tested on: thyroid hormone receptor (rat, GH3 cells); experiment: qHTS assay to identify small molecule agonists of the thyroid receptor (TR) signaling pathway (AID 743066; calls by dose curve; further: on the % scale 0 is the no-effect control and ±100 the full control effect)
[16] = biological target: Estrogen receptor (Homo sapiens) (UniProt P03372); experiment: qHTS assay to identify small molecule agonists of the estrogen receptor alpha (ER-alpha) signaling pathway using the BG1 cell line (AID 743079); settings: BG1Luc4E2 cells, ERE-luciferase agonist, 22 h; further: on the % scale 0 is the no-effect control and ±100 the full control effect; nearly all actives have a fitted effect of over 20% in size
[17] = biological target: Androgen receptor (Homo sapiens) (UniProt P10275); experiment: qHTS assay to identify small molecule agonists of the androgen receptor (AR) signaling pathway using the MDA cell line (AID 743040; further: on the % scale 0 is the no-effect control and ±100 the full control effect; nearly all actives have a fitted effect of over 20% in size)
Sequence of Androgen receptor (Homo sapiens) (P10275 whole entry, looked up): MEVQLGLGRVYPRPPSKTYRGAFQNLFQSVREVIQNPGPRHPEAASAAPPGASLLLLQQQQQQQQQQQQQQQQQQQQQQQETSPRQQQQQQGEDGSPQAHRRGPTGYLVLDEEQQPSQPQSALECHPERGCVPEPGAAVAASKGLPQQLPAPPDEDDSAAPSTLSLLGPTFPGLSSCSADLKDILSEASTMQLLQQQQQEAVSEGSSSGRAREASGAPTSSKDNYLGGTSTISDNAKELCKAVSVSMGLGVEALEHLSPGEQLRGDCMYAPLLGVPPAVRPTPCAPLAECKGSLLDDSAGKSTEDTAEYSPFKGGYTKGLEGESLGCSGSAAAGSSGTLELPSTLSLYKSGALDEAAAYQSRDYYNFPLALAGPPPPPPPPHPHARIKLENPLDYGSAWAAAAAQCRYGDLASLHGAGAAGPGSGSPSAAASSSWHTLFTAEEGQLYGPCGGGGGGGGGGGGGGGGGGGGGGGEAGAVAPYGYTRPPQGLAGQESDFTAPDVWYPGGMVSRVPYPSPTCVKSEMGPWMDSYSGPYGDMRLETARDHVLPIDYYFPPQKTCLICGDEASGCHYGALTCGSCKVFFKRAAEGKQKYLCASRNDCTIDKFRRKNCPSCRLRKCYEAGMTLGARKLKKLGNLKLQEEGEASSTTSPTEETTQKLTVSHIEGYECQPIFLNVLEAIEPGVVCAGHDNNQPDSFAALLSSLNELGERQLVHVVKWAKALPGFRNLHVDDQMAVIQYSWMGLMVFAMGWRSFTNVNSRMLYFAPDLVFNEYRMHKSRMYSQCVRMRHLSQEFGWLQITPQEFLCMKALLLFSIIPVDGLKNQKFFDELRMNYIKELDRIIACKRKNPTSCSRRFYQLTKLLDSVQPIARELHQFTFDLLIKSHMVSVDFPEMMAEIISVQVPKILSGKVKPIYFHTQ
Method in brief: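 Cell-based luciferase reporter: MDA-kb2, MMTV promoter (AR + GR response elements). 16 h compound exposure at 37C; ONE-Glo, 30 min RT, luminescence.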

[18] = biological target: Androgen receptor (Homo sapiens) (UniProt P10275); experiment: qHTS assay to identify small molecule antagonists of the androgen receptor (AR) signaling pathway using the MDA cell line (AID 743042; further: nearly all actives have a fitted effect of over 55% in size; further: potency means the concentration at half of the fitted maximal effect)
Method in brief: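 MDA-kb2 cells (human breast carcinoma, stably carrying an MMTV-luciferase reporter responsive to AR and GR) were plated at 3,000 cells/well and preincubated 5 hr at 37C, then given compound plus R1881 agonist for 16 h. ONE-Glo luminescence was read.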

[19] = biological target: Androgen receptor (Homo sapiens) (UniProt P10275); experiment: qHTS assay to identify small molecule antagonists of the androgen receptor (AR) signaling pathway (AID 743035; active means well fitted inhibition curve with a large enough effect in the signal ratio in the repeat runs, not every such curve was filed as active; inconclusive means weak or mixed curves, or effect the other way; inactive means no such curve, though single readings can be large or run the other way; the % refers to the signal ratio; further: potency means the concentration at half of the fitted maximal effect)
Method in brief: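 Steps: seed AR-UAS-bla GripTite HEK293 cells, incubate 4 h at 37C; pin in test compound, then add agonist R1881; incubate 16 h at 37C; add LiveBLAzer B/G FRET substrate, 2 h at room temperature; read fluorescence.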

CSc1ccc(C(=O)c2[nH]c(=O)[nH]c2C)cc1
inactive: Potency [1] | Potency [2] | Potency [3] | Potency [4] | Potency [5] | Potency [6] | Potency [7] | Potency [8] | Potency [9] | Potency (Aromatase (Homo sapiens)) | Potency [10]

CCC(C)(C)C1CCCCC1OC(C)=O (configuration not stated)
inactive: Potency [1] | Potency [2] | Potency [11] | Potency [4] | Potency [12] | Potency [13] | Potency [14] | Potency [15] | Potency [5] | Potency [6] | Potency [7] | activation ([16]; at 70.3 µM (top of the series)) 7.91% | Potency [8] | Potency [9] | Potency (Aromatase (Homo sapiens)) | Potency [10]

O=C1CCCCCN1SSN1CCCCCC1=O
inactive: Potency [1] | Potency [12] | Potency [15] | Potency [6] | Potency [7] | activation ([16]; at 70.3 µM (top of the series)) -12.6% | Potency [8] | Potency [9]
active: Potency [2] 13.7 µM | Potency [3] 19.3 µM | Potency [11] 15400 nM | Potency [14] 27.3 µM

O=C1c2c(O)ccc(Nc3ccc(CCO)cc3)c2C(=O)c2c([N+](=O)[O-])ccc(O)c21
active: Potency [2] 61.1 µM | Potency [3] 61.1 µM | Potency [13] 61.1 µM | Potency [10] 54.5 µM
inactive: Potency [1] | Potency [17] | Potency [15] | Potency [6] | Potency [7] | activation ([16]; at 70.3 µM (top of the series)) -6.57% | Potency [8]

Cc1nc(-c2ccc3c(c2)CCN(CCC2CCC(NC(=O)/C=C/c4ccc(F)cc4)CC2)CC3)no1 (configuration not stated)
active: Potency [2] 0.386 µM | Potency [3] 0.687 µM | Potency [13] 10.9 µM | Potency [7] 9.79 µM [inconclusive]
inactive: Potency [1] | Potency [17] | Potency [12] | Potency [18] | Potency [15] | Potency [6] | Potency [8] | Potency [9] | Potency (Aromatase (Homo sapiens)) | Potency [10]

CCOC(=O)O[C@H](C)OC(=O)c1ccc2c(c1)cc(C(=O)NC1CCN(C(C)C)CC1)n2Cc1cc(-c2ccc(Cl)s2)on1
inactive: Potency [9]
active: Potency [1] 20.4 µM | Potency [2] 6.41 µM | Potency [3] 11.4 µM | Potency [4] 7.25 µM | Potency [13] 5.09 µM | Potency [14] 4.54 µM | Potency [6] 45.8 µM | Potency (Aromatase (Homo sapiens)) 14.3 µM | Potency [10] 18.1 µM

Oc1ccc2cc(SSc3ccc4cc(O)ccc4c3)ccc2c1
inactive and 61.1 µM (active): Potency [13]
inactive: Potency [1] | Potency [12] | Potency [15] | Potency [6] | Potency [9]
active: Potency [2] 24.3 µM | Potency [3] 19.4 µM and 21.7 µM | Potency [11] 24.4 µM and 27.3 µM | Potency [10] 54.5 µM

CC1=C(C(=O)OC(C)C)C(c2cccc([N+](=O)[O-])c2)C(C(=O)OC2CN(C(c3ccccc3)c3ccccc3)C2)=C(N)N1 (configuration not stated)
active: Potency [1] 8.49 µM | Potency [2] 18.8 µM | Potency [3] 18.8 µM | Potency [11] 13300 nM | Potency [13] 2.98 µM | Potency [14] 2.98 µM | Potency [6] 23.9 µM | Potency (Aromatase (Homo sapiens)) 29.8 µM

CCC1=C[C@@H]2CN(C1)Cc1c([nH]c3ccccc13)[C@@](C(=O)OC)(c1cc3c(cc1OC)N(C)[C@H]1[C@@](O)(C(=O)OC)[C@H](OC(C)=O)[C@]4(CC)C=CCN5CC[C@]31[C@@H]54)C2
active: Potency [2] 0.075 µM | Potency [11] 119 nM | Potency [13] 4.73 µM | Potency [14] 1.88 µM
inactive: Potency [1] | Potency [4] | Potency [12] | Potency [6] | Potency [8] | Potency (Aromatase (Homo sapiens)) | Potency [10]

CCCCCCCCCCCCCC[P+](CCCC)(CCCC)CCCC (tested in a mixture with another compound)
inactive: Potency [17]
active: Potency [1] 8.76 µM | Potency [2] 0.388 µM | Potency [11] 218 nM | Potency [4] 0.983 µM | Potency [19] 1.75 µM | Potency [12] 5.48 µM | Potency [18] 3.46 µM | Potency [13] 4.35 µM | Potency [9] 15.4 µM | Potency (Aromatase (Homo sapiens)) 4.35 µM | Potency [10] 4.35 µM

CC(C)n1nc(-c2cc3cc(O)ccc3[nH]2)c2c(N)ncnc21
active: Potency [1] 9.52 µM | Potency [2] 0.841 µM | Potency [3] 2.37 µM | Potency [11] 944 nM | Potency [13] 0.106 µM | Potency [14] 0.0944 µM | Potency (Aromatase (Homo sapiens)) 0.335 µM
inactive: Potency [7]

O=C1C=CC(=O)N1
active: Potency [1] 31.7 µM | Potency [2] 6.28 µM | Potency [3] 2.5 µM | Potency [4] 22.5 µM | Potency [12] 55.9 µM | Potency [18] 31.4 µM | Potency [13] 9.95 µM | Potency [6] 56.4 µM | Potency (Aromatase (Homo sapiens)) 8.86 µM | Potency [10] 9.95 µM
inactive: Potency [17] | Potency [7] | activation ([16]; at 95 µM (top of the series)) -8.49%

O=C(NOCC1CC1)c1ccc(F)c(F)c1Nc1ccc(I)cc1Cl
inactive: Potency [17] | Potency [7] | Potency [9] | Potency (Aromatase (Homo sapiens))
active: Potency [1] 23.9 µM | Potency [2] 29.8 µM | Potency [3] 29.8 µM | Potency [13] 15 µM | Potency [14] 13.3 µM | Potency [5] 3.79 µM [inconclusive]

Cn1cc(C(=O)[C@@H]2CCc3nc[nH]c3C2)c2ccccc21
inactive: Potency [1] | Potency [2] | Potency [3] | Potency [4] | Potency [12] | Potency [13] | Potency [14] | Potency [15] | Potency [5] | Potency [6] | Potency [7] | activation ([16]; at 70.3 µM (top of the series)) 5.8% | Potency [8] | Potency [9] | Potency (Aromatase (Homo sapiens)) | Potency [10]
